# Test results published in PubChem BioAssay AID463173 (ICCB-Longwood Screening Facility, Harvard Medical School, 2010).
# Hit rate of the full screen: of about 52,000 compounds, about 4,300 (8.3%) were called active. This is one part of a sample in which actives are shown more often than they occur. A number with no mark means an inactive call. Rule as the data show it: active = survival mostly below about 52% (no sharp cut-off); inactive = mostly above about 56%.
# Test system: DeltatarO mutant
# Test: S. aureus survival, RN4220 and DeltatarO strains – OD600, teichoic acid synthesis inhibitors, primary screen (AID 463173)
# Conditions: S. aureus RN4220 wild type/DeltatarO growth, OD600, 18 h, hits give low values, screened at 18.75 µg/mL (by protocol)
row,Compound,survival
1,Cc1cccc(-c2noc(-c3ccc(N4CCCC4)c([N+](=O)[O-])c3)n2)c1,82%
2,Cc1ccccc1CNC(=O)c1oc2c(c1C)-c1nn(Cc3ccc(Cl)cc3)cc1CC2,73%
3,CCOc1ccc(OCC)c(NC(=O)c2cc(-c3cccs3)nc3ccccc23)c1,85%
4,Cc1ccc(NC(=O)C2CCCN(S(=O)(=O)c3ccc4c(c3)oc(=O)n4C)C2)cc1Cl (centres undefined),76%
5,CCN(CCCNC(=O)c1cc2cc3ccc(C)cc3nc2s1)c1ccccc1,126%
6,Cc1nc2sc(C(=O)N(C)c3ccccc3)c(NC(=O)c3ccccc3Cl)c2c(C)c1C,57%
7,O=C(NCCc1ccccc1Cl)C1CCN(c2nc3ccccc3nc2C(F)(F)F)CC1,37% (active)
8,Cc1cccc(CC(=O)NCCc2csc(-c3ccc(C(F)(F)F)cc3)n2)c1,101%
9,CCC(=O)OCCCNc1nc(-c2ccc(Cl)cc2)nc2ccccc12,-2% (active)
10,O=C(CSc1nc2c(c(=O)[nH]1)CN(Cc1ccc3c(c1)OCO3)CC2)Nc1ccc(F)cc1,75%
11,CCCC1N=C2c3ccccc3N=C(SCC(=O)NCCc3ccc(Cl)cc3)N2C1=O (centres undefined),93%
12,CC(=O)N1CCCn2c1nc1ccccc12,92%
13,Cc1cc2oc(C(=O)Nc3ccc(S(=O)(=O)N4CCC(C)CC4)cc3)cc(=O)c2cc1C,72%
14,CC(Sc1oc(-c2ccco2)nc1S(=O)(=O)c1ccc(Br)cc1)c1ccccc1 (centres undefined),70%
15,Cc1oc2ncnc(N3CCCCC3)c2c1C(=O)N1CCN(c2cccc(C(F)(F)F)c2)CC1,66%
16,c1ccc(OCCn2c(COc3ccccc3)nc3ccccc32)cc1,0% (active)
17,CC(=O)N1CCc2cc(CNC(=O)Nc3ccc(Br)c(C)c3)ccc21,87%
18,O=C(CNC(=O)c1ccc(Cl)cc1)OCc1cc(=O)n2nc(C3CCCCC3)sc2n1,90%
19,CCCC12CN3CC(C)(CN(C1)C3c1cn(CC)c3ccccc13)C2=O (centres undefined),83%
20,COc1ccc(C(=O)Nc2nnc(C(C)C)s2)cc1OC,55%

row,Compound,survival
1,Cc1ccccc1CNC(=O)c1ccc(Cn2c(SCc3cccc(F)c3)nc3cccnc32)cc1,89%
2,CCOC(=O)c1cnc2c(OC)cccc2c1N1CCN(c2ccccc2F)CC1,1% (active)
3,O=C(CC(c1cccs1)N1Cc2ccccc2C1=O)Nc1ccccc1F (centres undefined),78%
4,Cc1nn2c(=O)cc(COC(=O)c3ccccc3NC(=O)c3cccs3)nc2s1,74%
5,O=C(O)c1ccccc1SC1CC(=O)N(c2ccc(N3CCCCC3)cc2)C1=O (centres undefined),90%
6,Cc1cccc(N(CC(=O)NCCSc2ccc(Cl)cc2)S(C)(=O)=O)c1C,38% (active)
7,CCS(=O)(=O)N1CCc2cc(C(=O)Nc3cc(Cl)ccc3C)ccc21,72%
8,CCOc1ccc(-n2nc(CO)c(C(=O)NCC(c3ccccc3)c3ccccc3)n2)cc1,48%
9,Cc1ccccc1C(=O)Nc1nnc(S(=O)(=O)N(C)Cc2ccc(Cl)cc2)s1,102%
10,Cn1cc(S(=O)(=O)c2ccc(Cl)cc2)c(=O)c2cc(F)c(N3CCCC3)cc21,73%
11,CCCCN(CCCC)CCNC(=O)CN1C(=O)CSc2ccc(S(=O)(=O)N3CCOCC3)cc21,92%
12,Cc1ccc2nc(/C(C#N)=C/c3ccc(-c4ccc(C(=O)OC(C)C)cc4)o3)[nH]c2c1,36% (active)
13,COc1cc(C(=O)NCC(c2cccs2)S(=O)(=O)c2ccc(F)cc2)cc(OC)c1OC (centres undefined),104%
14,Cc1cc(C)c(NC(=O)c2oc3c(c2C)-c2[nH]ncc2CC3)c(C)c1,67%
15,Cc1cc(C)cc(OCCSc2nc(-c3cccs3)nc3cc(=O)[nH]n23)c1,67%
16,COc1ccc(CNC(=O)c2cc3c(=O)n(C)c4ccccc4c3n2C)c(OC)c1,50%
17,COCCCN1C(=O)c2oc3ccccc3c(=O)c2C12C(=O)N(C)c1ccccc12 (centres undefined),64%
18,CCC(C(=O)N(C)Cc1ccccc1)n1nc(C)c2sc3ccccc3c2c1=O (centres undefined),66%
19,CC(Oc1ccc(F)cc1)C(=O)N1CCC(c2nc3ccccc3s2)CC1 (centres undefined),58%
20,COc1ccc(CCNC(=O)c2ccc(Cn3c(=O)c4ccccc4n(Cc4ccccc4Cl)c3=O)cc2)cc1OC,80%

row,Compound,survival
1,CC(C)=NNC(=O)CNc1ccccc1Cl,79%
2,CC(C)NC(=O)CSc1nc(-c2ccco2)cc(C(F)(F)F)n1,64%
3,Cc1ccccc1C1=CCN(c2ncc(NC(=O)c3ccc(Cl)cc3)cc2C(=O)O)CC1,95%
4,Cc1ccc(C)c(NC(=O)CCNS(=O)(=O)c2ccc3c(c2)CCCC(=O)N3)c1,-4% (active)
5,Cc1cccc(C)c1-n1ncc(C(=O)Nc2ccc3c(c2)OCO3)c1C1CCN(C(=O)OC(C)(C)C)CC1,100%
6,COc1ccc(OC)c(CNC(=O)c2cnc(N(C)C)nc2)c1,71%
7,COc1ccc(CNC(=O)C(=O)Nc2c3c(nn2-c2ccccc2)CSC3)cc1,86%
8,Cc1ccccc1OCC(=O)Nc1ccccc1C(=O)OCc1cc(=O)n2c(C)csc2n1,94%
9,CCN(c1ccccc1)S(=O)(=O)c1ccc(NC(=O)c2cc(=O)c3ccccc3o2)cc1,63%
10,CC(C)NC(=O)c1ccc(Cn2c(SCc3ccc(F)cc3)nc3cccnc32)cc1,55%
11,Cc1ccc(NC(=O)CN2C(=O)C(C)(C)c3cc(S(=O)(=O)N4CCCCC4)ccc32)c(Br)c1,67%
12,COc1ccccc1OCC(=O)Nc1ccc(S(=O)(=O)N2CCN(C)CC2)cc1,78%
13,Cc1ccc(NC(=O)Cn2nnc(C(=O)NCCc3ccccc3)c2N)cc1C,46% (active)
14,COCCCn1c(=O)c2sccc2n2c(CCCC(=O)Nc3ccc(F)c(F)c3)nnc12,83%
15,Cc1ccc2oc(=O)n(CCCOc3ccccc3Cl)c2c1,-4% (active)
16,Cc1oc2c(cc(NS(=O)(=O)c3ccc(F)cc3)c3ccccc32)c1C(=O)OCc1ccccc1,54%
17,O=C(NCC(=O)N1CCCCC1)c1ccccc1,97%
18,CCOC(=O)c1ccc(NC(=O)CCc2c(C)nc3c(c(C)nn3C(C)(C)C)c2C)cc1,55% (active)
19,CCOc1cc(C2c3c(-c4ccccc4O)n[nH]c3C(=O)N2Cc2cccnc2)ccc1O (centres undefined),93%
